Screening results deposited in PubChem by The Scripps Research Institute Molecular Screening Center.
An excerpt weighted towards active compounds, which were near 4.5% of everything screened.
ssDAF12 agonist – activates DAF-12 receptor from parasite S. stercoralis. HEK293 ssDAF-12/GRIP1 lit1-tk-luc reporter, luminescence; % of 3 µM dafachronic acid response. activation, % at 6.8 µM. actives 1% (n = 370,000). AID 652126;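 active means activation above the mean over all tested compounds plus 3 SD, cut at about 0.9% in these data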
DAX1 inh-1 – NR0B1 (DAX1) inhibition; AID 504766; inhibition, % at 6.75 µM; P51843; actives 0.99% (n = 340,000); HEK293 Gal4-DAX1 luciferase reporter, luminescence;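 active means inhibition above the mean over all tested compounds plus 3 SD, cut at about 4.2% in these data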;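 further: inhibition shows as a rise in luminescence from relieved DAX1 repression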
Target sequence (P51843 207-470 limits assumed): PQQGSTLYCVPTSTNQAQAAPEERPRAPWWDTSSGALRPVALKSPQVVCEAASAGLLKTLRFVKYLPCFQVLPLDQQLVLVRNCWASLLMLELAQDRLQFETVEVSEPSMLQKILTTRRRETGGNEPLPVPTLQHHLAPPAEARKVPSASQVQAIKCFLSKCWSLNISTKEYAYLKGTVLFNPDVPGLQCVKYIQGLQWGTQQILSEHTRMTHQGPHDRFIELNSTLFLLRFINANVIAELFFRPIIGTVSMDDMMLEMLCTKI
DAX1 inh-2 – DAX1 (NR0B1) inhibition, primary screen; HEK293T StAR-luciferase reporter, SF-1/DAX-1 repression relief; inhibition, % at 6.8 µM; actives 1.1% (n = 370,000); AID 652010;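 active means inhibition above the mean over all tested compounds plus 3 SD, cut at about 3.6% in these data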;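 further: higher inhibition means more luminescence from relief of DAX-1 repression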
GAA850 FXN act – frataxin GAA850 promoter activation; HEK293 lucGAA850 FXN promoter luciferase reporter, 24 h; percent of 10 µM SAHA response; activation, % at 6 µM; actives 0.56% (n = 360,000);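 active means activation above the average of all compounds screened plus 3 SD, cutoff fixed separately per campaign, cut at about 7.5% in these data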
hcDAF-12 act – activates DAF-12 receptor from parasite H. contortus. HEK293 hcDAF-12 lit1-tk-luc reporter, luminescence; 0% DMSO, 100% Δ7-dafachronic acid. activation, % at 6.8 µM. actives 1.4% (n = 370,000);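 active means activation above the mean of all tested compounds plus 3 SD, cut at about 5.5% in these data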
hgDAF-12 ag – agonists of H. glycines DAF-12 nuclear receptor; HEK293 GAL4-hgDAF12 UAS-luciferase reporter, agonist luminescence; normalized to butyrate control; activation, % at 6.8 µM; AID 687014; actives 1.8% (n = 370,000);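 active means activation above a cutoff set at the mean of all screened compounds plus 3 SD, cut at about 10% in these data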
Each line names hits and unclear results; the compound was inactive in the other large screens.

Cc1nn2c(-c3ccc(F)cc3)ccnc2c1Br	none
Cc1cc2nc(-c3ccc(SCc4ccccc4C#N)nc3)[nH]c2cc1C	none
O=C(Nc1ccc(-c2nc3ccccc3[nH]2)cc1)c1ccco1	GAA850 FXN act 8.6 (no result: ssDAF12 agonist, DAX1 inh-2, hcDAF-12 act, hgDAF-12 ag)
CCN(CC)C1=C(Cl)C(=O)C(Cl)C12OCCO2 (stereo not drawn)	none (no result: DAX1 inh-1)
CCCC(=O)n1nc(-c2ccc(C)cc2)nc1NCc1ccco1	hgDAF-12 ag 12.7
O=[N+]([O-])c1ccccc1/C=C/C1Nc2cccc3cccc(c23)N1	none (no result: DAX1 inh-1, GAA850 FXN act)
O=C(c1cnn(-c2ccccc2)c1)c1cc(F)ccc1O	none
c1ccc(C[n+]2csc3ccccc32)cc1	ssDAF12 agonist 1.1
COc1ccc(OC)c(C=NNC(=O)c2ccccc2NS(=O)(=O)c2cccs2)c1	none
COc1cc(-c2nnc(SCC(=O)N3C(C)CCCC3C)o2)cc(OC)c1OC (stereo not drawn)	none (no result: DAX1 inh-1, GAA850 FXN act)
CN(C)S(=O)(=O)c1ccc2nc(NC(=O)c3cccnc3)sc2c1	DAX1 inh-1 4.7, hgDAF-12 ag 10.5
CCN(CC)CC(O)CN1C(=O)NC(C)(C)C1=O (stereo not drawn)	DAX1 inh-1 4.3
COc1cccc(NC(=O)C2CC2)c1	none
O=C(Nc1ccc(Br)cc1)c1ccco1	none
COc1cccc(NC(=S)N(CCC(C)C)C(C)c2ccncc2)c1 (stereo not drawn)	none
COc1cccc(/C=N/NC(=O)CSCC(=O)Nc2ccccc2)c1O	none
Cc1ccc(N(C)C(=O)CCNC(=O)Cn2cnc3ccccc3c2=O)cc1C	none
O=C(Nc1ccc2c(c1)OCO2)c1cncc(Br)c1	hgDAF-12 ag 11.3
CCN1C(=O)/C(=C/C=C2/CCCN2C)OC1=S	hgDAF-12 ag 13
Nc1c(C(=O)c2ccc(Cl)cc2)oc2ccccc12	ssDAF12 agonist 1.8, hgDAF-12 ag 12.2
CC(=O)Cn1nnc2sc(-c3ccccc3)cc2c1=O	hgDAF-12 ag 13
CCOc1ccc(C(=O)N/N=C/c2ccccc2[N+](=O)[O-])cc1	hgDAF-12 ag 10
Cc1c(Cl)cccc1N=c1c([N+](=O)[O-])nn(-c2ccccc2)n1O	hcDAF-12 act 5.6
O=C(NCCCN1CCOCC1)c1ccc2nc(Cc3ccccc3F)oc2c1	DAX1 inh-2 4.2
COC(=O)C1CN(Cc2cn(CCC3OCCO3)nn2)CCS(=O)(=O)N1Cc1ccc(OC)cc1 (stereo not drawn)	none (no result: DAX1 inh-1, GAA850 FXN act)
COCCN(C(=O)CSc1nc2ccccc2s1)c1c(N)n(Cc2ccccc2)c(=O)[nH]c1=O	hcDAF-12 act 6.5
CN(C(=O)CCNC(=O)Cn1cnc2ccccc2c1=O)c1ccc(F)cc1	DAX1 inh-1 4.8
O=C(Nc1ccc(F)cc1)OCc1cn(Cc2ccccc2)nn1	none (no result: DAX1 inh-1, GAA850 FXN act)
COc1ccc(-n2c(=O)cc(N3CCc4ccccc43)[nH]c2=O)cc1	none
COC(=O)CS(=O)(=O)c1nnc([C@H](Cc2ccccc2)NC(=O)OC(C)(C)C)o1	GAA850 FXN act 15
O=C(CN1CCN(c2ccccc2)CC1)Nc1scc2c1c(=O)oc1ccccc12	DAX1 inh-1 4.7
CCOC(=O)[C@]12CCCC3=C1N(CCC3)C(=O)[C@@H](CC(=O)NCc1ccc(C)o1)C2	none (no result: DAX1 inh-1, GAA850 FXN act)
CC(=O)N1CCN(C(=O)CCn2nnc3ccccc32)CC1	none (no result: DAX1 inh-1, GAA850 FXN act)
CC(C)(C)NC(=O)CSc1nnc(-c2ccccn2)n1-c1ccccc1	DAX1 inh-1 4.4
COc1ccccc1OCC(=O)Nc1ccc(S(=O)(=O)Nc2cc(C)on2)cc1	ssDAF12 agonist 1.2
CCOC(=O)CC(=O)CSc1nc2c(C)c(C)ccc2cc1C	none
Cc1cc(-c2n[nH]c(=S)o2)c(C)n1-c1ccccc1	DAX1 inh-2 4.0 (no result: DAX1 inh-1, GAA850 FXN act)
COc1ccc(S(=O)(=O)N2CCCCC2)cc1NC(=O)CN1C(=O)NC(C)(C2CC2)C1=O (stereo not drawn)	none
CCC(=O)Nc1ccc(NC(=O)c2ccccn2)cn1	hgDAF-12 ag 12.0
CC(C)(C)NC(=O)C1Cc2ccccc2CN1 (stereo not drawn)	DAX1 inh-1 7.3
O=C(NCCc1ccccc1)c1ccc(NS(=O)(=O)c2ccc3[nH]c(=O)[nH]c3c2)cc1	DAX1 inh-2 3.8
CCOC(=O)/C(=C\c1c[nH]c2ccccc12)NC(C)=O	ssDAF12 agonist 1.4
COC(=O)C1CN(Cc2ccc(F)cc2)CCS(=O)(=O)N1Cc1ccc(C)cc1 (stereo not drawn)	none (no result: DAX1 inh-1, GAA850 FXN act)
O=C1C2CCCN2C(c2ccccc2F)N1c1ccc(Cl)cc1 (stereo not drawn)	none
Cc1cc(NC(=O)CSc2nc3c(sc4ccccc43)c(=O)n2CCc2ccccc2)n[nH]1	none
CCS(=O)(=O)Nc1c(C(=O)OC)[nH]c2ccccc12	none
C[C@@H](C(=O)N1CCN(c2ccccc2)CC1)N1C(=O)C2CC=CCC2C1=O (stereo partly drawn)	none
COc1ccc2c(c1)CN1C(=O)N(C3CCCC3)S(=O)(=O)CC21 (stereo not drawn)	none (no result: DAX1 inh-1, GAA850 FXN act)
Cc1c(C)c2ccc(OCC(=O)N[C@@H](Cc3c[nH]c4ccccc34)C(=O)O)cc2oc1=O	DAX1 inh-1 6.6
OCCN1CCN(Cc2cc(Cl)c3cccnc3c2O)CC1	none
COc1ccc(NC(=O)C/C(C)=N/NC(=O)c2cccs2)c([N+](=O)[O-])c1	hgDAF-12 ag 11
Cc1ccc(C(=O)NC(Cc2c[nH]c3ccccc23)C(=O)O)o1 (stereo not drawn)	hcDAF-12 act 6.1
CCOC(=O)[C@]12CCCCC/C=C\1N(CCc1ccc(Cl)cc1)C(=O)[C@H]2CC(=O)NCc1cccc(C(F)(F)F)c1	none (no result: DAX1 inh-1, GAA850 FXN act)
Cn1c(/C=C/c2ccccc2)nc2ccccc2c1=O	none
Cc1sc(NC(=O)c2ccco2)c(C(Nc2ccccn2)c2ccccc2)c1C (stereo not drawn)	hgDAF-12 ag 11
CCN(C(=O)[C@@H](C)[C@@H](O)c1ccc(Cl)cc1)c1ccccc1	none (no result: DAX1 inh-1, GAA850 FXN act)
CN1[C@@H](Cc2ccccc2)COc2cccc(N3CCCC3)c2S1(=O)=O	none (no result: DAX1 inh-1, GAA850 FXN act)
Cc1cccc(NC(=O)CSc2nnc(-c3ccncc3)n2C)c1	hgDAF-12 ag 12
O=C(Nc1ccccc1C(=O)NC(Cc1c[nH]c2ccccc12)C(=O)O)c1ccco1 (stereo not drawn)	ssDAF12 agonist 1.4
Cc1nc(-c2ccc(C(=O)N3CCCC3)cc2)cs1	hgDAF-12 ag 10.6
Cc1ccc(OCCN2C(=O)c3ccccc3C2=O)cc1	none
COc1ccc(-c2cc(C(=O)NN=Cc3ccccc3F)[nH]n2)cc1	none (no result: DAX1 inh-1, GAA850 FXN act)
CCN1CCN(c2ccc(NC(=O)c3ccco3)cc2Cl)CC1	none
